Source: PubChem BioAssay (Tox21)
A number with no mark means an inactive call. Results filed as inconclusive are left out. Where a call stands in place of a potency, no number is given. Activity calls are given as the source filed them. Unless noted, the call rests on the fitted dose curve.

Assays:
[1] = Nuclear factor erythroid 2-related factor 2/antioxidant responsive element (Nrf2/ARE) small molecule agonists: qHTS cell viability counter screen in human keratinocytes (AID 1919968; active means well fitted curve in the direction sought with a large enough effect in the repeat runs; an effect the other way counts as inactive or inconclusive; further: nearly all actives have a fitted effect of over 55% in size)
In short: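 Fluorescence read-out from CellTiter-Fluor after 1 h at 37 C. Wells held HaCaT-derived ARE-luciferase reporter cells (1,500/well) treated 23 h with DMSO-dissolved compounds. Run in the same wells as the luciferase agonist read.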

[2] = molecular target: Gonadotropin-releasing hormone receptor (Homo sapiens) (UniProt P30968); test: Human gonadotropin-releasing hormone receptor (GnRHR) small molecule agonists, calcium flux assay in GnRHR-HEK293 cells (AID 1920063); further: nearly all actives have a fitted effect of over 35% in size
In short: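 Calcium-dye fluorescence, Ex/Em=480/540, recorded every 1 sec over 3 min after compound addition to GnRHR-HEK293 cells. Cells had been seeded 18 hours earlier and dye-loaded for 1 hour at 37 C. Fifteen concentrations, triplicates.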

[3] = molecular target: KiSS-1 receptor (Homo sapiens) (UniProt Q969F8); test: Human kisspeptin (KISS1R) small molecule agonists, calcium flux assay in KISS1R-HEK293 cells (AID 1920064; active means well fitted curve in the direction sought with a large enough effect in the repeat runs; an effect the other way counts as inactive or inconclusive)
In short: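 Calcium flux read-out: kinetic fluorescence at Ex/Em=480/540, 1 s intervals over 3 min, after pin-tool compound addition to dye-loaded KISS1R-HEK293 cells. Fifteen concentrations, triplicates.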

[4] = G protein-coupled receptor (GPCR) small molecule agonists, calcium flux assay: HEK293 wild type cell line counter screen (AID 1920065)
In short: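 Agonist mode; 18 h seeding at 37 C, 1 h dye load at 37 C; compounds pinned from DMSO, ATP as positive control; kinetic fluorescence 480/540 nm, 3 min, 1 s reads; 15 concentrations, triplicate.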

[5] = p53 small molecule agonists, cell-based qHTS assay with rat liver microsomes: qHTS cell viability counter screen (AID 1963580); further: nearly all actives have a fitted effect of over 45% in size
In short: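 After the beta-lactamase ratio was read, CellTiter-Glo was added to the same wells and luminescence measured at 30 min; cells had been treated 16 h at 37 C with compounds, rat liver microsomes and NADPH (0.5 mg/mL final each).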

[6] = p53 small molecule agonists, cell-based qHTS assay: qHTS cell viability counter screen (AID 1963581); further: nearly all actives have a fitted effect of over 45% in size
In short: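 Cytotoxicity read-out: ATP-based luminescence (CellTiter-Glo, 30 min RT) measured in the same wells as the p53 reporter assay, HCT-116 p53RE-bla cells, 16 h compound exposure at 37 C.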

[7] = molecular target: 5-hydroxytryptamine receptor 2A (Homo sapiens) (UniProt P28223); test: 5-hydroxytryptamine receptor 2A (HTR2A) small molecule agonists, cell-based qHTS assay (AID 1963587); further: nearly all actives have a fitted effect of over 30% in size
In short: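 CHO cells stably expressing human HTR2A, plated 18 h, loaded with calcium dye 1 h at 37 C. Agonist mode: compounds added and intracellular calcium fluorescence recorded kinetically for 2 min at 1 sec intervals.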

[8] = molecular target: Muscarinic acetylcholine receptor M1 (Homo sapiens) (UniProt P11229); test: Cholinergic receptor muscarinic 1 (CHRM1) small molecule agonists, cell-based qHTS assay (AID 1963589); further: nearly all actives have a fitted effect of over 35% in size
In short: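 Calcium flux read-out: kinetic fluorescence at 1 sec intervals after pin-tool compound addition to dye-loaded CHRM1-CHO cells (human M1). Agonist mode; 15 concentrations tested in triplicate independent runs.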

[9] = cAMP Responsive Elements (CRE) small molecule agonists, cell-based qHTS assay (AID 1963590)
In short: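 Beta-lactamase reporter readout: LiveBLAzer B/G FRET substrate, 2 h at room temperature, added after 3 h compound treatment of CRE-bla HEK 293T cells at 37 C/5% CO2.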

[10] = molecular target: Beta-2 adrenergic receptor (Homo sapiens) (UniProt P07550); test: Adrenergic beta2 receptor (ADRB2) small molecule antagonists, cell-based qHTS assay (AID 1963592); further: series mostly up to about 92 µM; nearly all actives have a fitted effect of over 50% in size
In short: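 Assay format: CHO-ADRB2 cells, 18-20hr seeding at 37C/5% CO2, then compound plus 1nM isoproterenol agonist mix for 0.5hr RT. Homogeneous time-resolved fluorescence cAMP detection after 1hr, expressed as 665/615 nm ratio.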

[11] = molecular target: Beta-2 adrenergic receptor (Homo sapiens) (UniProt P07550); test: Adrenergic beta2 receptor (ADRB2) small molecule agonists, cell-based qHTS assay (AID 1963593);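 further: CHO cells stably overexpressing human ADRB2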
In short: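 CHO cells stably over-expressing ADRB2 were plated overnight at 37C, then dosed with compounds plus a stimulation mix containing 100uM IBMX and 25uM Ro-20-1724 for 0.5hr at room temperature. cAMP was measured by HTRF competition, 1hr.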

[12] = molecular target: D(2) dopamine receptor (Homo sapiens) (UniProt P14416); test: Dopamine D2 receptor (DRD2) small molecule agonists, cell-based qHTS assay (AID 1963594); further: nearly all actives have a fitted effect of over 35% in size
In short: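 HEK293 cells stably expressing human DRD2, pre-treated with PDE inhibitor Ro20-1724 (0.1 mM final) and compound 10 min at room temperature, then stimulated with NKH477 (200nM […]) for 30 min. cAMP read by HTRF (665/620 nm).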

[13] = molecular target: D(2) dopamine receptor (Homo sapiens) (UniProt P14416); test: Dopamine D2 receptor (DRD2) small molecule antagonists, cell-based qHTS assay (AID 1963595; active means well fitted inhibition curve with a large enough effect in the signal ratio in the repeat runs, with a control signal flat; the % refers to the signal ratio)
In short: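 Antagonism was scored as restored cAMP in HEK293-DRD2 cells. These cells were stimulated with 200 nM NKH477 and 12 nM quinpirole for 30 min at room temperature, in the presence of 0.1 mM Ro20-1724.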

[14] = molecular target: 5-hydroxytryptamine receptor 2A (Homo sapiens) (UniProt P28223); test: 5-hydroxytryptamine receptor 2A (HTR2A) small molecule antagonists, cell-based qHTS assay (AID 1963586); further: nearly all actives have a fitted effect of over 45% in size; further: potency means the concentration at half of the fitted maximal effect
In short: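 CHO cells stably expressing human HTR2A were plated for 18 h at 37 C, then loaded with calcium dye for 1 h. Compounds were preincubated 5 min at room temperature before DOI (4 nM solution) was added. Kinetic fluorescence was read for 3 min.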

[15] = cAMP Responsive Elements (CRE) small molecule antagonists, cell-based qHTS assay (AID 1963591; active means well fitted inhibition curve with a large enough effect in the signal ratio in the repeat runs, not every such curve was filed as active; the % refers to the signal ratio)
In short: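 HEK293T CRE-bla; 18 h preincubation; compound pin-transfer; NKH477 0.25 uM final, 3 h, 37 C; LiveBLAzer FRET substrate 2 h RT.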

[16] = p53 small molecule agonists, cell-based qHTS assay with human liver microsomes: qHTS cell viability counter screen (AID 1963579); further: nearly all actives have a fitted effect of over 45% in size
In short: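 Luminescent CellTiter-Glo read-out, 30 min at room temperature, gauged cytotoxicity in p53RE-bla cells exposed 16 h at 37 C to DMSO-dissolved compounds with metabolic activation by human liver microsomes and NADPH, each 0.5 mg/mL final.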

[17] = molecular target: Muscarinic acetylcholine receptor M1 (Homo sapiens) (UniProt P11229); test: Cholinergic receptor muscarinic 1 (CHRM1) small molecule antagonists, cell-based qHTS assay (AID 1963588); further: nearly all actives have a fitted effect of over 40% in size; further: potency means the concentration at half of the fitted maximal effect
In short: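 Compounds were tested at 15 concentrations in three independent runs. Dye-loaded CHRM1-CHO cells were exposed 5 min at room temperature before stimulation by acetylcholine added at 50nM. Intracellular calcium was read kinetically on FDSS for 3 min.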

[18] = p53 small molecule agonists, cell-based qHTS assay with rat liver microsomes (AID 1963578)
In short: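 Rat liver microsome activation: microsomes 0.5 mg/mL, NADPH 0.5 mg/mL final; p53RE-bla cells, 16 h 37 C; LiveBLAzer readout, 2 h RT dark.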

[19] = p53 small molecule agonists, cell-based qHTS assay (AID 1963582; active means well fitted activation curve with a large enough effect in the signal ratio in the repeat runs, not every such curve was filed as active; the % refers to the signal ratio)
In short: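 Fluorescence intensity read-out of a beta-lactamase reporter under a p53 response element. Cells were exposed to DMSO-dissolved compounds for 16 h at 37 C, then developed with FRET substrate for 2 h at RT.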

[20] = p53 small molecule agonists, cell-based qHTS assay with human liver microsomes (AID 1963577);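 further: p53 response element beta-lactamase reporter cells with liver microsomes plus NADPH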
In short: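 p53RE-bla cells; 5 h settle, 37 C/5% CO2; cpd + HLM 0.5 mg/mL + NADPH 0.5 mg/mL (final); 16 h 37 C; LiveBLAzer 2 h RT dark; fluorescence readout.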

Sequence of Muscarinic acetylcholine receptor M1 (Homo sapiens) (P11229 whole entry, looked up): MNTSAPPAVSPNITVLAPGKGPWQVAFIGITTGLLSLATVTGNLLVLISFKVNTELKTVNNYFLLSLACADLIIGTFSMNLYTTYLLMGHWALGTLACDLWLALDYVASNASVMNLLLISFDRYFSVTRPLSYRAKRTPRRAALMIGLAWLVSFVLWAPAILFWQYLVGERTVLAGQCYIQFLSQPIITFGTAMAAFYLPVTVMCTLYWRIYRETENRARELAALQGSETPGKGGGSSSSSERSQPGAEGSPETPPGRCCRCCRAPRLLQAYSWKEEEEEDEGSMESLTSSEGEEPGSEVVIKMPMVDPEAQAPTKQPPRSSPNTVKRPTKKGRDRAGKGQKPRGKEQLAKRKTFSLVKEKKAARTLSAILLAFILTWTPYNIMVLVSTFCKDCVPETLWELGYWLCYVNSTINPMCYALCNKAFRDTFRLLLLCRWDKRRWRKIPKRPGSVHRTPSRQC
Sequence of KiSS-1 receptor (Homo sapiens) (Q969F8 whole entry, looked up): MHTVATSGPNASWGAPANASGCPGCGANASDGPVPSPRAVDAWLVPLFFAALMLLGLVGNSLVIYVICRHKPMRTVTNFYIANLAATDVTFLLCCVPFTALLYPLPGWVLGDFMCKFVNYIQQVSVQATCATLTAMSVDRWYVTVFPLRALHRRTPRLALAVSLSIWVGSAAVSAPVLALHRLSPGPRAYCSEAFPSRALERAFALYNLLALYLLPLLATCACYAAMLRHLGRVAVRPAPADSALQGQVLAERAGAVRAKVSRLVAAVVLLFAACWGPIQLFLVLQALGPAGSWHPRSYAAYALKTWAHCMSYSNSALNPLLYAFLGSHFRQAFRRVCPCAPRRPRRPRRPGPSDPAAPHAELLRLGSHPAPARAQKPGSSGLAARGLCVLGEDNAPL
Sequence of D(2) dopamine receptor (Homo sapiens) (P14416 whole entry, looked up): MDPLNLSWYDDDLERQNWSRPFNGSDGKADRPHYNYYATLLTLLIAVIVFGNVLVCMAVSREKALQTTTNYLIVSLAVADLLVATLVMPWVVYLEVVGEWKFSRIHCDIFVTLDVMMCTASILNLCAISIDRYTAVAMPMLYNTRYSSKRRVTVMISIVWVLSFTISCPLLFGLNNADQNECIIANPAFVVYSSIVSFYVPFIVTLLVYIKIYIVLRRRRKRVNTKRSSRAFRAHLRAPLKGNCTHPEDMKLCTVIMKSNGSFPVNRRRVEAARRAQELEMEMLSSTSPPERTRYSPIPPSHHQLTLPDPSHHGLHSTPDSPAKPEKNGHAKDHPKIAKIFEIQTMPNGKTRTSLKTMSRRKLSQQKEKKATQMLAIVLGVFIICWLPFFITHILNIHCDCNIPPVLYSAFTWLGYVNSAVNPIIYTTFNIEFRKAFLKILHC
Sequence of 5-hydroxytryptamine receptor 2A (Homo sapiens) (P28223 whole entry, looked up): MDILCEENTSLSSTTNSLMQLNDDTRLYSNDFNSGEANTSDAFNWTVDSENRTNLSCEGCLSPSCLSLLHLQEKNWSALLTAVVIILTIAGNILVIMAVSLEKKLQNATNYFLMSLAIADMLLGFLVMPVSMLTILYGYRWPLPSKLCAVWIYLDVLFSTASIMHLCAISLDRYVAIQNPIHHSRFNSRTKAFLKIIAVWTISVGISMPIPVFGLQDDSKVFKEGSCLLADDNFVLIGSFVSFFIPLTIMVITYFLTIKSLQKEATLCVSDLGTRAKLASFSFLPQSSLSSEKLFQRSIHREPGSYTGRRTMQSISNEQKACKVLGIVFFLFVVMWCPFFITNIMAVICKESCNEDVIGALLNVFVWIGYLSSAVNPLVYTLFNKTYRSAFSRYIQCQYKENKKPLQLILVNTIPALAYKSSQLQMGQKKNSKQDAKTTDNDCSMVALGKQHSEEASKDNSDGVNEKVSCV
Sequence of Beta-2 adrenergic receptor (Homo sapiens) (P07550 whole entry, looked up): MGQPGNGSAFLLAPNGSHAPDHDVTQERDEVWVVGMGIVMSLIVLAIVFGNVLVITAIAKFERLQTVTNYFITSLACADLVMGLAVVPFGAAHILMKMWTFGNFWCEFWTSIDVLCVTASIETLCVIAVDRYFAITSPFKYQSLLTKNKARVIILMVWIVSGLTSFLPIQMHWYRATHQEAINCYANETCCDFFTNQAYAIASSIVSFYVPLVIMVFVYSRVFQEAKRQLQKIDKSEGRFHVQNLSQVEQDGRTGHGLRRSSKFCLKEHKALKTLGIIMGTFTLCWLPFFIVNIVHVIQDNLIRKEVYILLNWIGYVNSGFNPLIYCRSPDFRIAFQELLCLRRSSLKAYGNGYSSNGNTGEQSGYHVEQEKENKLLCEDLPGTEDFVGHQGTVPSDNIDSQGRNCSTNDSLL
Sequence of Gonadotropin-releasing hormone receptor (Homo sapiens) (P30968 whole entry, looked up): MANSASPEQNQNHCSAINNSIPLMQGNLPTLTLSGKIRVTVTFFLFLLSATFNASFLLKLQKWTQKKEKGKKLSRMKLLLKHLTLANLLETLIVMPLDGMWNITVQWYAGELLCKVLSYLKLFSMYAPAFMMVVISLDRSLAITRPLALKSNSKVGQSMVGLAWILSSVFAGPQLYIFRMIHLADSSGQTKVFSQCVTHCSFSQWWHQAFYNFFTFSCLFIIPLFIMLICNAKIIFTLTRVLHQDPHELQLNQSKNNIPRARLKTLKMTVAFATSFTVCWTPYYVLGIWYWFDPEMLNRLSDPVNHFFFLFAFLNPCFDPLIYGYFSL

CCOCCn1c(N2CCCN(C)CC2)nc2ccccc21
Potency [1]: inactive | Potency [2]: inactive | Potency [3]: inactive | Potency [4]: inactive | Potency [5]: inactive | Potency [6]: inactive | Potency [7]: inactive | Potency [8]: inactive | Potency [9]: inactive | Potency [10]: inactive | Potency [11]: inactive | Potency [12]: inactive | Potency [13]: inactive

CN(C)CCCCCCN(C)C
Potency [1]: inactive | Potency [2]: inactive | Potency [3]: inactive | Potency [4]: inactive | Potency [14]: inactive | Potency [7]: inactive | Potency [8]: inactive | Potency [9]: inactive | Potency [15]: inactive | Potency [10]: inactive | Potency [11]: inactive | Potency [12]: inactive | Potency [13]: inactive

N[C@@H](CCC(=O)N[C@@H](CS)C(=O)NCC(=O)O)C(=O)O
activity change, negative = cytotoxicity [1]: 3.9% [at 19 µM] | activity change [2]: 2.39% [at 11.8 µM, stronger effect = higher value] | activation [3]: 0.132% [at 15.8 µM] | activity change, negative = cytotoxicity [16]: -1.1% [at 13.5 µM] | activity change, negative = cytotoxicity [5]: 0.778% [at 13.5 µM] | activity change, negative = cytotoxicity [6]: 13.7% [at 13.5 µM] | activity, negative = inhibition [14]: -1.78% [at 12.7 µM] | activation [7]: 2.78% [at 15.9 µM] | activity, negative = inhibition [17]: 11.9% [at 12.6 µM] | activation [8]: -0.288% [at 15.8 µM] | activity change, negative = inhibition [15]: -10.5% [at 18.9 µM] | activity change, negative = inhibition [10]: -5.33% [at 19 µM] | activation [11]: 20.3% [at 19 µM] | activation [12]: -7.59% [at 19 µM]

O=c1[nH]c2ccc(S(=O)CCN3CCC(Cc4ccc(F)cc4)CC3)cc2o1 (stereo not given)
Potency [1]: inactive | Potency [2]: inactive | Potency [3]: inactive | Potency [18]: inactive | Potency [5]: inactive | Potency [19]: inactive | Potency [14]: inactive | Potency [7]: inactive | Potency [17]: 14.9 µM (active) | Potency [8]: inactive | Potency [10]: inactive | Potency [11]: inactive

Cc1cccc(N(C)C(=S)Oc2ccc3c(c2)C2CCC3C2)c1 (stereo not given)
Potency [1]: inactive | Potency [2]: inactive | Potency [3]: inactive | Potency [16]: inactive | Potency [5]: inactive | Potency [6]: inactive | Potency [19]: inactive | Potency [14]: 1.63 µM (active) | Potency [7]: inactive | Potency [17]: inactive | Potency [8]: inactive | Potency [15]: inactive | Potency [10]: inactive | Potency [11]: inactive | Potency [12]: inactive | Potency [13]: inactive

CN(C)CCC(c1ccc(Cl)cc1)c1ccccn1 (stereo not given)
Potency [1]: inactive | Potency [2]: inactive | Potency [3]: inactive | Potency [4]: inactive | Potency [6]: inactive | Potency [9]: inactive | Potency [15]: inactive | Potency [10]: inactive | Potency [11]: inactive | Potency [12]: inactive | Potency [13]: inactive

CCCCO
Potency [1]: inactive | Potency [3]: inactive | Potency [4]: inactive | Potency [20]: inactive | Potency [18]: inactive | Potency [16]: inactive | Potency [5]: inactive | Potency [6]: inactive | Potency [19]: inactive | Potency [14]: inactive | Potency [7]: inactive | Potency [17]: inactive | Potency [8]: inactive | Potency [9]: inactive | Potency [10]: inactive | Potency [12]: inactive | Potency [13]: inactive

CC/C=C1/OC(=O)c2ccccc21
Potency [1]: inactive | Potency [2]: inactive | Potency [4]: inactive | Potency [20]: inactive | Potency [18]: inactive | Potency [5]: inactive | Potency [6]: inactive | Potency [19]: inactive | Potency [14]: inactive | Potency [17]: inactive | Potency [8]: inactive | Potency [9]: inactive | Potency [12]: inactive | Potency [13]: inactive
